Source: PubChem BioAssay
A selection: hits, their analogues and other compounds. The true share with any hit is near 3.2%.
A549 viability: A549 cytotoxicity, counter-screen for Nrf2 inhibitors; A549 ARE-Fluc cells, CellTiter-Fluor viability, 18-24 h; 390,000 compounds, 0.16% hits; AID 504648; Potency, µM (doses to about 46 µM), without a hit: top-dose activity change, negative = cytotoxicity, hits mostly inhibitors; also: potency is read from the fitted curve at half-maximal effect; % is scaled to controls: 0 for no effect and ±100 for the full control effect
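A549 ARE-Fluc cells in 5% FBS OPTI-MEM, 5000 cells/well, rested 2 h then exposed to compounds in concentration-response for 18-24 h at 37 °C. Viability by CellTiter-Fluor fluorescence (Ex 405/Em 525) after 30 min; luciferase luminescence (BugLite, 15 min, RT) read afterwards.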
BRCA1 expr up: increases BRCA1 expression. MCF7-BRCA1-FFLuc reporter, luminescence, 48 h; response scale: scaled: vehicle 0%, 10 µM genistein 100%. Potency, µM (doses to about 46.1 µM), for the others: top-dose activation, hits mostly activators. 380,000 compounds, 1.1% hits; also: potency is read from the fitted curve at half-maximal effect; nearly all actives have a fitted effect of over 80% in size
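MCF7-BRCA1-FFLuc, 2000 cells/well; 2 h attach, 37 °C/5% CO2; compound 48 h; luciferase substrate 15 min; luminescence end-point. Norm. to genistein 10 microM max activation and DMSO; concentration-response curves fitted.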
Nrf2 ARE act: activates Nrf2 signaling. AREc32 ARE-luciferase reporter (MCF7-derived line), luminescence, 24 h. 410,000 compounds, 0.31% hits. Potency, µM (doses to about 46.1 µM), for the others: at the top dose activation, hits mostly activators; also: potency is read from the fitted curve at half-maximal effect; % of control where 0% means no effect; nearly all actives have a fitted effect of over 65% in size
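For detection, Steady-Glo was added and plates sat 30 min at RT; before that, AREc32_Fluc cells grown overnight in OPTI-MEM/5% FBS had been treated with 23 nL compound for 24 hr at 37 deg C.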
IL2 activator: activators of IL-2. IL-2 activation reporter assay, cell-based qHTS; stimulated with anti-CD3/CD4/CD28 beads; in transgenic mouse T cells. activation, % (series mostly up to about 46 µM). 360,000 compounds, 0.065% hits; in the data active = activation above about 50%; inconclusive = mostly about 30% to 49%; also: 0% is about no effect
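Using fluorescent plate cytometry, EGFP and DsRed are detected in transgenic mouse T cells stimulated 18 h at 37 degrees C with antibody-coated beads after 60 min compound pretreatment.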
p53 reactivation: mutant p53 re-activation in reporter cells | 320,000 compounds, 0.063% hits | Potency, µM (titrated, usually from 92.2 µM), for the others: at the top dose activity change, positive = activation, usual class: activators | H1299 p53-A138V BP100-luciferase reporter, luminescence, 24 h; also: potency is read from the fitted curve at half-maximal effect; % of control where 0% means no effect; nearly all actives have a fitted effect of over 45% in size
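p53-null H1299 cells stably carrying temperature-sensitive p53-A138V and a BP100-luciferase reporter were pinned with compounds (4-point, 1:5 series) and held 24 hrs at 37 deg C. Luminescence was read 10 min after detection reagent.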
Nrf2 block: Nrf2 pathway inhibition; 360,000 compounds, 2.1% hits; A549 ARE-Fluc reporter, luciferase luminescence, 18-24 h; Potency, µM (series often up to 46 µM), for the others: at the top dose activity change, negative = inhibition, most hits filed as inhibitors; also: potency is read from the fitted curve at half-maximal effect; % is scaled to controls: 0 for no effect and ±100 for the full control effect; nearly all actives have a fitted effect of over 60% in size
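A549 ARE_Fluc cells (5000/well, 5% FBS OPTI-MEM) pre-incubated 2 h, then treated with compounds 18-24 h at 37C/5% CO2 in concentration-response. CellTiter-Fluor viability read first; BugLite luciferase luminescence after 15 min at room temperature gives Nrf2 activity.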
* = called active by the depositor. Unless noted, calls follow the shape of the dose curve; as a rule, active = well fitted curve in the direction sought with a large enough effect; inconclusive = small, poorly fitted or top-dose-only effect, or another doubt; inactive = no such curve, though single readings can be large; an effect the other way counts as inactive or inconclusive.

Results for O=C(CN1C2CCCC1CC(NC(=O)C1CCCCC1)C2)Nc1ccccc1C(F)(F)F (centres undefined) ?
A549 viability: -8%; BRCA1 expr up: -50%; Nrf2 ARE act: 3%; IL2 activator: -4; p53 reactivation: -7%; Nrf2 block: 23µM*

Results for COc1ccc(-c2csc(NC(=O)C3=NN(c4ccccc4)C(=O)CC3)n2)cc1 ?
A549 viability: inconclusive; BRCA1 expr up: -33%; Nrf2 ARE act: -1%; IL2 activator: 0; p53 reactivation: 10%; Nrf2 block: 21µM*

What do the screens show for `c1ccc2sc(SCSc3nc4ccccc4s3)nc2c1`?
A549 viability: 2%; BRCA1 expr up: 76%; Nrf2 ARE act: 7%; IL2 activator: 1; p53 reactivation: 7%; Nrf2 block: 14%

What do the screens show for `COc1cc2c(c(OC)c1OC)C(=O)C(=Cc1ccccc1)O2`?
A549 viability: 6%; BRCA1 expr up: -16%; Nrf2 ARE act: 16µM*; IL2 activator: -1; Nrf2 block: inconclusive

How did COC(=O)Nc1ccc(OCc2ccccc2)cc1 do in these assays?
A549 viability: 0%; BRCA1 expr up: 13µM*; Nrf2 ARE act: 4%; IL2 activator: 2; p53 reactivation: 27%; Nrf2 block: inconclusive

What do the screens show for `O=C(CC(=O)c1ccccc1)Nc1ccccc1C(F)(F)F`?
A549 viability: 0%; BRCA1 expr up: 47%; Nrf2 ARE act: 3%; IL2 activator: 0; p53 reactivation: inconclusive; Nrf2 block: 16µM*

How did C=CCNc1nnc(-c2cccc3ccccc23)o1 do in these assays?
A549 viability: 3%; Nrf2 block: 7%

Results for COc1cc(OC)c(OC)cc1/C=C1\Oc2cc(OS(C)(=O)=O)ccc2C1=O ?
A549 viability: 3%; BRCA1 expr up: -46%; Nrf2 ARE act: 6%; IL2 activator: -4; p53 reactivation: 0%; Nrf2 block: 6%

Results for Cc1nc(CC(=O)Nc2ccc(C)c(C)c2)cs1 ?
A549 viability: 0%; Nrf2 ARE act: 4%; Nrf2 block: 3%

What do the screens show for `Cc1nc2c(c(C)c1CCC(=O)NCc1ccc(Cl)cc1)c(=O)n(C)c(=O)n2C`?
A549 viability: 2%; BRCA1 expr up: 1%; Nrf2 ARE act: 0%; Nrf2 block: 6%

What do the screens show for `CCOC(=O)c1c(NC(=O)CSc2nc3c(c(=O)n(C)c(=O)n3C)n2C(C)C)sc(C)c1C`?
A549 viability: 1%; BRCA1 expr up: -7%; Nrf2 ARE act: -1%; IL2 activator: -1; p53 reactivation: 16%; Nrf2 block: 6%

How did COCCCn1c(-c2ccc(S(=O)(=O)N3CCOCC3)cc2)csc1=Nc1ccccc1 do in these assays?
A549 viability: 1%; BRCA1 expr up: -22%; Nrf2 ARE act: 3%; IL2 activator: 0; p53 reactivation: 4%; Nrf2 block: 16µM*

What do the screens show for `O=C(Nc1ccc(NC(=O)c2cccs2)c(Cl)c1)c1ccco1`?
A549 viability: -5%; BRCA1 expr up: -17%; Nrf2 ARE act: inconclusive; IL2 activator: -1; p53 reactivation: 0%; Nrf2 block: 21%

Results for O=C1C(=O)C(c2cc(O)c(O)c(O)c2)Oc2cc(O)cc(O)c21 (centres undefined) ?
A549 viability: -21%; BRCA1 expr up: 0%; Nrf2 block: 3%

How did Cc1ccc(Cc2nc3ccccc3nc2SCC(=O)NCc2ccc(F)cc2)cc1 do in these assays?
A549 viability: -4%; BRCA1 expr up: 4%; Nrf2 ARE act: 0%

Results for O=c1cc(COc2ncnc3ccccc23)nc2sccn12 ?
A549 viability: 0%; BRCA1 expr up: -19%; Nrf2 ARE act: 0%; IL2 activator: -1; p53 reactivation: -4%; Nrf2 block: 6%

How did Cc1ccc(-n2ncc(Cl)c2C(=O)NCc2ccccc2)cc1 do in these assays?
A549 viability: 8%; BRCA1 expr up: 11µM*; Nrf2 ARE act: 2%; IL2 activator: -3; p53 reactivation: 8%; Nrf2 block: inconclusive

Results for COc1ccc(-c2noc(-c3ccc(N4CCCC4)c([N+](=O)[O-])c3)n2)cc1 ?
A549 viability: -1%; BRCA1 expr up: 6%; Nrf2 ARE act: -1%; Nrf2 block: 3%

What do the screens show for `Cn1cccc1C(=O)OCC(=O)N1CCc2ccccc21`?
A549 viability: 3%; BRCA1 expr up: 10µM*; Nrf2 ARE act: 5%; IL2 activator: 0; p53 reactivation: inconclusive; Nrf2 block: inconclusive

What do the screens show for `COc1cc(C(C)=O)ccc1OC(=O)c1cc2cccc(OC)c2oc1=O`?
A549 viability: 2%; BRCA1 expr up: 0%; Nrf2 ARE act: 0%; IL2 activator: 2; p53 reactivation: -1%; Nrf2 block: 15%

What do the screens show for `Cc1cccc(C)c1OCc1cc(C(=O)NCC2CCCCC2)no1`?
A549 viability: 11%; BRCA1 expr up: -8%; Nrf2 ARE act: 0%; IL2 activator: 2; p53 reactivation: 5%; Nrf2 block: 10%

Results for CCOc1ccc(NC2SC(=O)N(Cc3ccccc3)C2=O)cc1 (centres undefined) ?
A549 viability: -5%; Nrf2 ARE act: 0%; Nrf2 block: 6%

How did COc1ccc(Nc2cnn(-c3nc4ccccc4s3)c(=O)c2Cl)cc1 do in these assays?
A549 viability: -13%; BRCA1 expr up: -45%; Nrf2 ARE act: 10µM*; IL2 activator: -6; p53 reactivation: -18%; Nrf2 block: inconclusive

Results for Cc1ccc(N/N=C/c2ccncc2)cc1 ?
A549 viability: -13%; BRCA1 expr up: 6.3µM*; Nrf2 ARE act: 12%; IL2 activator: 0; p53 reactivation: inconclusive; Nrf2 block: inconclusive

How did COCC(=O)NCc1nc2cccnc2n1Cc1ccc(F)cc1 do in these assays?
A549 viability: 12%; Nrf2 ARE act: -1%

How did CC(C)Cn1c(=O)c2c(nc3n2CCCN3Cc2ccccc2)n(C)c1=O do in these assays?
A549 viability: 7%; BRCA1 expr up: -41%; Nrf2 ARE act: 3%; IL2 activator: -3; p53 reactivation: -5%; Nrf2 block: 12µM*

How did O=C(CCCN1C(=O)/C(=C/c2ccccc2Cl)SC1=S)NCCCN1CCOCC1 do in these assays?
A549 viability: inconclusive; BRCA1 expr up: -77%; Nrf2 ARE act: 5%; IL2 activator: -2; p53 reactivation: -1%; Nrf2 block: 15µM*

What do the screens show for `O=C(N/N=C/c1ccccc1C(F)(F)F)c1ccc2nc[nH]c2c1`?
A549 viability: 7%; BRCA1 expr up: 7.1µM*; Nrf2 ARE act: 3%; IL2 activator: -2; p53 reactivation: 27%; Nrf2 block: inconclusive
